# Results filed as inconclusive are left out. Where a call stands in place of a potency, no number is given. A number with no mark means an inactive call. Active and inactive are the calls of the source. Calls follow the shape of the dose curve; as a rule, active = well fitted cell-killing curve with a large enough effect in the repeat runs; inconclusive = weak or mixed curves, or effect the other way; inactive = flat fitted curve, though single readings scatter.
# What was measured:
# [1] = cAMP Responsive Elements (CRE) small molecule antagonists, cell-based qHTS assay: qHTS cell viability counter screen (AID 2060913); also: nearly all actives have a fitted effect of over 40% in size
# Summary of the method: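 CRE-bla HEK293T cells were seeded in assay medium with 10% dialyzed FBS, incubated 18 hrs at 37 C, then exposed to compounds plus 0.25 uM final NKH477 for 3 hrs. Viability was read by CellTiter-Glo luminescence after 30 min, in the same wells.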
# [2] = cAMP Responsive Elements (CRE) small molecule agonists, cell-based qHTS assay: qHTS cell viability counter screen (AID 2060914); also: nearly all actives have a fitted effect of over 50% in size
# Summary of the method: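 Cytotoxicity was measured as ATP luminescence (CellTiter-Glo, 30 min at room temperature) in the same wells as the CRE-bla FRET read-out. HEK293T CRE-bla cells had 3 h compound exposure at 37C/5% CO2.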
# Potency is read from the fitted curve at half-maximal effect.
Structure (SMILES),Potency [1],Potency [2],"viability change, negative = cytotoxic [1]","activity change, negative = cytotoxicity [2]"
CSc1ccc(Cl)cc1,inactive,inactive,,
C=CCCCCCCCCC(=O)OCCCC,inactive,inactive,,
NCCNCCNCCNCCN,inactive,inactive,,
CC(=O)c1ccc2ccccc2c1,inactive,inactive,,
COCC(O)CO (stereo not drawn),inactive,inactive,,
O=C(Cl)c1cccc(C(=O)Cl)c1,inactive,inactive,,
CCN(CCN)c1cccc(C)c1,inactive,inactive,,
CC(=O)OCC(=O)NCCCOc1cccc(CN2CCCCC2)c1,inactive,inactive,,
CC1(C)S[C@@H]2[C@H](NC(=O)Cc3ccccc3)C(=O)N2[C@H]1C(=O)O (tested in a mixture with another compound),inactive,inactive,,
CC(C)CC(=O)N[C@H](C(=O)N[C@H](C(=O)N[C@@H](CC(C)C)[C@@H](O)CC(=O)N[C@@H](C)C(=O)N[C@@H](CC(C)C)[C@@H](O)CC(=O)O)C(C)C)C(C)C,inactive,inactive,,
Nc1cccc2c(=O)[nH][nH]c(=O)c12,inactive,inactive,,
CO[Si](OC)(c1ccccc1)c1ccccc1,inactive,inactive,,
CCN(CC)c1ccc2c(-c3ccccc3C(=O)O)c3ccc(=[N+](CC)CC)cc-3oc2c1,inactive,inactive,,
COc1ccc(Br)c(C)c1,inactive,inactive,,
COc1cc2c(cc1OC)CN(C(=O)[C@H](C)N[C@@H](CCc1ccccc1)C(=O)O)[C@H](C(=O)O)C2,inactive,inactive,,
COC(=O)c1ccc(OC)cc1,inactive,inactive,,
O=NN(CCCl)C(=O)NCCCl,inactive,inactive,,
O=c1[nH][nH]c(=O)c2cc([N+](=O)[O-])ccc12,inactive,inactive,,
Nc1ccc(S(=O)(=O)Nc2ccnn2-c2ccccc2)cc1,,,5.89% [at 18.9 µM],8.29% [at 18.9 µM]
O=C(CCOCCOCCOCCOCCC(=O)Nc1c(I)cc(I)c(C(=O)O)c1I)Nc1c(I)cc(I)c(C(=O)O)c1I,inactive,inactive,,
CCCCCCCOC(C)=O,inactive,inactive,,
CC(Oc1cc(Cl)ccc1Cl)C(=O)O (stereo not drawn),inactive,inactive,,

Structure (SMILES),Potency [1],Potency [2],"viability change, negative = cytotoxic [1]","activity change, negative = cytotoxicity [2]"
CCCCC(CC)COC(=O)c1ccc(N(C)C)cc1 (stereo not drawn),inactive,inactive,,
CCCCCCCCC(=O)OCC(C)OC(=O)CCCCCCCC (stereo not drawn),inactive,inactive,,
CC(Cl)C(Cl)Cl (stereo not drawn),inactive,inactive,,
CN1CCN(c2c(F)cc3c(=O)c(C(=O)O)cn(CCF)c3c2F)CC1,inactive,inactive,,
O=C(O)CN(CCN(CC(=O)O)CC(=O)O)CC(=O)O,,,3.3% [at 3.27 µM],-20.1% [at 3.27 µM]
Cc1cc(C(C#N)c2ccc(Cl)cc2)c(Cl)cc1NC(=O)c1cc(I)cc(I)c1O (stereo not drawn),inactive,inactive,,
c1ccc2c(c1)CCc1ccccc1N2,inactive,inactive,,
CCN(CCC#N)c1ccccc1,inactive,inactive,,
CN1CCN(C2=Nc3cc(Cl)ccc3Nc3ccccc32)CC1,inactive,inactive,,
ClC/C=C\CCl,inactive,inactive,,
CCC(CC)CO,inactive,inactive,,
Oc1ccc2cc(SSc3ccc4cc(O)ccc4c3)ccc2c1,inactive,inactive,,
CC(=O)Nc1ccc(N=Nc2cc(C)ccc2O)cc1,inactive,inactive,,
Nc1c[n+](N2CCOCC2)no1,inactive,inactive,,
COC(=O)CC#N,inactive,inactive,,
O=C(Oc1ccccc1)c1ccccc1,inactive,inactive,,
O=C(O)c1cn(C2CC2)c2cc(Cl)c(F)cc2c1=O,inactive,inactive,,
O=S1(=O)N=C(O)c2ccccc21,inactive,inactive,,
CC(C)CCCCCCOC(=O)c1ccc(C(=O)OCCCCCCC(C)C)c(C(=O)OCCCCCCC(C)C)c1,inactive,inactive,,
O=C(O)c1cc(N=Nc2ccc(S(=O)(=O)Nc3ccccn3)cc2)ccc1O,inactive,inactive,,
O=C1CC[C@H](C(=O)N2CCCCC2)N1,inactive,inactive,,
Cc1cc(S(=O)(=O)O)c(N)cc1Cl,inactive,inactive,,

Structure (SMILES),Potency [1],Potency [2],"viability change, negative = cytotoxic [1]","activity change, negative = cytotoxicity [2]"
C=C/C=C/C=C/CCCCC,,,-0.548% [at 18.9 µM],-22.6% [at 18.9 µM]
O=S(=O)(O)c1ccccc1/C=C/c1ccc(-c2ccc(/C=C/c3ccccc3S(=O)(=O)O)cc2)cc1,inactive,inactive,,
CC1CC(OC(=O)C(O)c2ccccc2)CC(C)(C)N1C (stereo not drawn),inactive,inactive,,
COc1ccc(Cl)cc1C,inactive,inactive,,
CC(C)CC(C)(C)C,inactive,inactive,,
COc1cnc(NS(=O)(=O)c2ccc(N)cc2)nc1,inactive,inactive,,
CCCCC[C@H](O)/C=C/[C@H]1[C@H](O)CC(=O)[C@@H]1C/C=C\CCCC(=O)O,inactive,inactive,,
C=C1[C@H]2CC[C@@H]3[C@H]2C(C)(C)CCC[C@]13C,inactive,inactive,,
CCCCCCCCCOC(=O)CCCCC(=O)OCCCCCCC,inactive,inactive,,
CC1CCc2nccnc21 (stereo not drawn),inactive,inactive,,
CC(=O)O[C@@H]1C[C@@H]2CC[C@@]1(C)C2(C)C,inactive,inactive,,
N#Cc1ccc(C(c2ccc(C#N)cc2)n2cncn2)cc1,inactive,inactive,,
O=C(OCc1ccccc1)c1ccccc1O,inactive,inactive,,
CCCCCCCCCCC(CO)CCCCCCCC (stereo not drawn),inactive,inactive,,
CC(C)NC[C@@H](O)COc1ccc(CC(N)=O)cc1,inactive,inactive,,
CC(=O)Nc1ccc(S(N)(=O)=O)cc1,inactive,inactive,,
CC(C)=CCCC(C)CCOC=O (stereo not drawn),inactive,inactive,,
OC[C@@H](O)[C@@H](O)[C@H](O)[C@@H](O)CO,inactive,inactive,,
O=C1C(O)=C(O)C(=O)C(O)=C1O,inactive,inactive,,
CCCCOCCOC(=O)COc1ccc(Cl)cc1Cl,inactive,inactive,,
CCCCCCCCCOC(C)=O,inactive,inactive,,
O=[N+]([O-])c1ccccc1CCO,inactive,inactive,,

Structure (SMILES),Potency [1],Potency [2],"viability change, negative = cytotoxic [1]","activity change, negative = cytotoxicity [2]"
O=C(c1ccc(O)cc1)c1ccc(O)c(O)c1O,inactive,inactive,,
CC/C=C\CCOC(C)=O,inactive,inactive,,
CN(C)CCN1CCN(c2cccc(Cl)c2)C1=O,inactive,inactive,,
Nc1ccc(F)c([N+](=O)[O-])c1,inactive,inactive,,
Cc1cc2c(OCC(CNC(C)(C)C)OC(=O)c3ccccc3)cccc2[nH]1 (stereo not drawn),inactive,inactive,,
Cc1cc(CCC(=O)OCCOCCOCCOC(=O)CCc2cc(C)c(O)c(C(C)(C)C)c2)cc(C(C)(C)C)c1O,inactive,inactive,,
c1ccc(OCCOc2ccccc2)cc1,inactive,inactive,,
CN(CCOc1ccc(NS(C)(=O)=O)cc1)CCc1ccc(NS(C)(=O)=O)cc1,inactive,inactive,,
COc1nc(C)nc(Cl)c1NC1=NCCN1,inactive,inactive,,
Nc1cc([N+](=O)[O-])cc(Cl)c1O,inactive,inactive,,
CCCCC(O)/C=C(C)/C=C/C=C/C(=O)N1CCCC1=O (stereo not drawn),inactive,inactive,,
CCOC(=O)[C@H](CCc1ccccc1)N[C@@H](C)C(=O)N(CC(=O)O)C1Cc2ccccc2C1,inactive,inactive,,
C/C=C/C=C/C(=O)O,inactive,inactive,,
CC(CCl)OP(=O)(OC(C)CCl)OC(C)CCl (stereo not drawn),inactive,inactive,,
Cc1ccc2c(c1)C(=O)OC2=O,inactive,inactive,,
COc1ccc2cc1Oc1ccc(cc1)C[C@H]1c3c(cc4c(c3Oc3cc5c(cc3OC)CCN(C)[C@@H]5C2)OCO4)CCN1C,inactive,inactive,,
OCCCCC(O)CO (stereo not drawn),inactive,inactive,,
O=C(NOCC1CC1)c1ccc(F)c(F)c1Nc1ccc(I)cc1Cl,inactive,inactive,,
CCCCCCCCCCCCCCN(C)C,,,8.85% [at 18.9 µM],-15% [at 18.9 µM]
C=C(C)C(=O)OCC(O)CO (stereo not drawn),inactive,inactive,,
Sc1nc2ccccc2s1,inactive,inactive,,
CC(C)CCC(=O)CCC(C)C,inactive,inactive,,

Structure (SMILES),Potency [1],Potency [2],"viability change, negative = cytotoxic [1]","activity change, negative = cytotoxicity [2]"
Nc1ccccc1S(=O)(=O)O,inactive,inactive,,
C=CC(=O)NCOCCCC,inactive,inactive,,
CC(C)(N)C#N,inactive,inactive,,
CC(C)=CCC[C@](C)(O)[C@@H]1CC=C(C)CC1,inactive,inactive,,
CC(C)(CO)COC(=O)C(C)(C)CO,inactive,inactive,,
CCOC(=O)c1cnc2c(cnn2CC)c1NN=C(C)C,inactive,inactive,,
OC[C@H]1O[C@H](O[C@H]2O[C@H](CO)[C@@H](O)[C@H](O)[C@H]2O)[C@H](O)[C@@H](O)[C@@H]1O,inactive,inactive,,
C/C(=C(/OCCOc1ccc(Cl)cc1)c1ccc(Cl)cc1Cl)n1ccnc1,inactive,inactive,,
CC(C)Cn1cnc2c1c(=O)n(C)c(=O)n2C,inactive,inactive,,
O=[N+]([O-])c1ccc(Oc2ccc([N+](=O)[O-])cc2)cc1,inactive,inactive,,
CCCCCCCCCCCCCC(=O)OCC,inactive,inactive,,
C=CC(=O)OCC(CO)(COCC(COC(=O)C=C)(COC(=O)C=C)COC(=O)C=C)COC(=O)C=C,30.3 µM (active),42.7 µM (active),,
Nc1nc2c(ncn2COC(CO)CO)c(=O)[nH]1,inactive,inactive,,
c1cnc2cc3c(cc2n1)C1CNCC3C1,inactive,inactive,,
COc1cc2c(Nc3ccc(Br)cc3F)ncnc2cc1OCC1CCN(C)CC1,inactive,inactive,,
CN1C(=O)CC(C)(c2ccccc2)C1=O (stereo not drawn),inactive,inactive,,
CCCCCCCC/C=C\CCCCCCCCN,inactive,inactive,,
COC(=O)C1=C(C)NC(C)=C(C(=O)O[C@@H]2CCCN(Cc3ccccc3)C2)[C@@H]1c1cccc([N+](=O)[O-])c1,inactive,inactive,,
COc1ccc2c(c1)c(CC(=O)OCC(=O)O)c(C)n2C(=O)c1ccc(Cl)cc1,inactive,inactive,,
CC(O)C(=O)O (stereo not drawn),inactive,inactive,,
O=C(OCc1ccccc1)c1ccccc1,inactive,inactive,,

# — PubChem BioAssay (Tox21)
